The entries come from a sample that favours the strongest signals as a whole.
Assays:
Experiment in all cases: glycan array binding signal (z-score within array); higher = stronger binding
[1] = tested on: GalNAc(b1-4)GlcNAc(b1-2)Man(a1-3)[GalNAc(b1-4)GlcNAc(b1-2)Man(a1-6)]Man(b1-4)GlcNAc(b1-4)GlcNAc; conditions: glycan notation: IUPAC condensed, linker removed
Method in brief: (§1)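 From the Consortium for Functional Glycomics database, 3228 arrays were curated, keeping only those whose protein sequence was available. Binding is given as a within-array Z-score averaged across arrays sharing a protein sequence and across linkers. Negative Z-scores can be read as non-binding.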

[2] = tested on: Glc(a1-4)Glc(a1-4)Glc(a1-4)Glc; conditions: glycan notation: IUPAC condensed, linker removed
Method in brief: as §1

[3] = tested on: Glc(a1-6)Glc(a1-6)Glc(a1-6)Glc; conditions: glycan notation: IUPAC condensed, linker removed
Method in brief: as §1

Gal6S(b1-4)Glc = conditions: glycan notation: IUPAC condensed, linker removed
Method in brief: as §1

GalNAc(b1-6)GalNAc = conditions: glycan notation: IUPAC condensed, linker removed; mutation: R125K
Method in brief: as §1

Glc(a1-4)Glc = conditions: glycan notation: IUPAC condensed, linker removed
Method in brief: as §1

[4] = tested on: GalNAc(b1-3)Gal(a1-4)Gal(b1-4)GlcNAc; conditions: glycan notation: IUPAC condensed, linker removed
Method in brief: as §1

GalNAc(b1-3)GalNAc = conditions: glycan notation: IUPAC condensed, linker removed
Method in brief: as §1

GalNAc(a1-3)Gal = conditions: glycan notation: IUPAC condensed, linker removed
Method in brief: as §1

GalNAc(a1-3)GalNAc = conditions: glycan notation: IUPAC condensed, linker removed
Method in brief: as §1

wLAT-1A (Homo sapiens), Q01650, sequence (Q01650 whole entry): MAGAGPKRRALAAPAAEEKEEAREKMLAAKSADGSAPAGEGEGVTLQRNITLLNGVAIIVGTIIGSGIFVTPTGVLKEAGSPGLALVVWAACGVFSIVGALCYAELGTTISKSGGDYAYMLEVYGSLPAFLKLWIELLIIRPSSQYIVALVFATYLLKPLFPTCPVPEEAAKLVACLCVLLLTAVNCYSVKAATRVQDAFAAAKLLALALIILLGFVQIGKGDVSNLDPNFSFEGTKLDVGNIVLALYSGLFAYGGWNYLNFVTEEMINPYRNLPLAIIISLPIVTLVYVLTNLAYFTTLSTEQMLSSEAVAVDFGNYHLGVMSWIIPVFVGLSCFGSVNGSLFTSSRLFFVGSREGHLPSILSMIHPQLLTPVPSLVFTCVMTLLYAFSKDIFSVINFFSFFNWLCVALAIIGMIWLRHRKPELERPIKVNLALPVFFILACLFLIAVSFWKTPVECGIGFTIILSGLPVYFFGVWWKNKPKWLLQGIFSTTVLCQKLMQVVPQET
CHI3L1 (Homo sapiens), P36222, sequence (P36222 whole entry): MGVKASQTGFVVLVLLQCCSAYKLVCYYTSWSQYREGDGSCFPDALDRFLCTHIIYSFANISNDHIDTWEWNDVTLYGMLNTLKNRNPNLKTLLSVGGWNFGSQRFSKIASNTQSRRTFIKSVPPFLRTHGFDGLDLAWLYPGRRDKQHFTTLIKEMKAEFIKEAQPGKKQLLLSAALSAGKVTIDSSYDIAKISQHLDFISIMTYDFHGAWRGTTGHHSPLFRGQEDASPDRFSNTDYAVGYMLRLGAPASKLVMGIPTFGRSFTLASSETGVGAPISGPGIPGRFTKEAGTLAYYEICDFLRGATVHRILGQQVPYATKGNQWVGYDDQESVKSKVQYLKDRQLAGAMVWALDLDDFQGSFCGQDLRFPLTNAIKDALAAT
PILRb (Mus musculus), Q2YSF2, sequence (Q2YSF2 entry or part of it): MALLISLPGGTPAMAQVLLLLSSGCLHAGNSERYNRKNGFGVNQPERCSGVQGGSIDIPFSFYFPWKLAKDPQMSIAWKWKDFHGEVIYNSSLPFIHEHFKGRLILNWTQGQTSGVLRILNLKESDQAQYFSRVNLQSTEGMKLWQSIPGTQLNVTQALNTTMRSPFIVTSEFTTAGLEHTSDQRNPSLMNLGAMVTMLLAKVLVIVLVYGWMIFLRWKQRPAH
6RG (Lolium perenne), B9U140, sequence (B9U140 entry or part of it): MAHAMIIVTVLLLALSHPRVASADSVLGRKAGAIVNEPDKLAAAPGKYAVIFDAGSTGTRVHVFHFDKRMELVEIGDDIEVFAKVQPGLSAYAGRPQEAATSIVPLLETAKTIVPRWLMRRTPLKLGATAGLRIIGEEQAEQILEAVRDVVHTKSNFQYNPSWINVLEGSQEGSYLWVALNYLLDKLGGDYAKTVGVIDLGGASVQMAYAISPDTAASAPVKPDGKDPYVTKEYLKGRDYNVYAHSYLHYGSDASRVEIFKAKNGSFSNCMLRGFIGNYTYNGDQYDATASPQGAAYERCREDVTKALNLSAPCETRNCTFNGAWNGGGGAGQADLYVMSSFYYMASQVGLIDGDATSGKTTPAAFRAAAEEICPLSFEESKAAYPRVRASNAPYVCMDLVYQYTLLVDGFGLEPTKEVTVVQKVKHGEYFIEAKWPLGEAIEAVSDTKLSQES
C3b (Homo sapiens), P01024, sequence (P01024 23-667): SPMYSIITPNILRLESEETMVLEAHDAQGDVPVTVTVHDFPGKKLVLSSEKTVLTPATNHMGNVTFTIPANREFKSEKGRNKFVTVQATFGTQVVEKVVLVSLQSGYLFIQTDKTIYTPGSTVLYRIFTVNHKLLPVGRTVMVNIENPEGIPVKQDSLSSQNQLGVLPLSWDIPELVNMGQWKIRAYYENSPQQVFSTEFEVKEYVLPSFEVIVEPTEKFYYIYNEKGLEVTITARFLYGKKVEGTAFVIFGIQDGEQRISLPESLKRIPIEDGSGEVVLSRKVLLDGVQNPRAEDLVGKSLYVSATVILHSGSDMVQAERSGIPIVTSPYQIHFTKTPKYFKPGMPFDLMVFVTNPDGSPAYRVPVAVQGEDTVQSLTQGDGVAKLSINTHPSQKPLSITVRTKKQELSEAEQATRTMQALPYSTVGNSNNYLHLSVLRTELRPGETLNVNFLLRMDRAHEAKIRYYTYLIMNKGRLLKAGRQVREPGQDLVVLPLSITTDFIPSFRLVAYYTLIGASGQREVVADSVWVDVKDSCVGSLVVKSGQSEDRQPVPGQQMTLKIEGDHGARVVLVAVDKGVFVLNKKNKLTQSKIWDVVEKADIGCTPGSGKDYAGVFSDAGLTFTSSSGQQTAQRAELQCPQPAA
Aggrecan (Rattus norvegicus), NP_071526, sequence (chain, as listed by the source): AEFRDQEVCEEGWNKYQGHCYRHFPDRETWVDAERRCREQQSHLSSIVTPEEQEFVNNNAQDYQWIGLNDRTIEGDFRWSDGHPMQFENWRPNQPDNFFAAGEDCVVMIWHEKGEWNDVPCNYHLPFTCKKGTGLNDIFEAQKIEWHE
Avaren (Actinomycete K97), sequence (chain, as listed by the source): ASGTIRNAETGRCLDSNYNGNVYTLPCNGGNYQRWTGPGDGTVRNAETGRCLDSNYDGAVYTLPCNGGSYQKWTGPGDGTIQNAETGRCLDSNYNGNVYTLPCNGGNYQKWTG

Question: With Aggrecan (Rattus norvegicus), NP_071526 as the substance, how does the “glycan array binding signal (z-score)” value [1] read?
Answer: Its value is 0.017.

Question: Which “glycan array binding signal (z-score)” value [2] does the source give for CHI3L1 (Homo sapiens), P36222 here?
Answer: The value was 0.48.

Question: What about the “glycan array binding signal (z-score)” value [3] of the same substance?
Answer: The value was 1.01.

Question: How did the “glycan array binding signal (z-score)” value (Gal6S(b1-4)Glc; mutation: R125K) turn out when Siglec-8 (Homo sapiens), Q9NYZ4 was run?
Answer: The value was 0.06.

Question: What about the “glycan array binding signal (z-score)” value (GalNAc(b1-6)GalNAc) of the same substance?
Answer: Its value is -0.055.

Question: How did the “glycan array binding signal (z-score)” value (Glc(a1-4)Glc) turn out when C3b (Homo sapiens), P01024 was run?
Answer: The value was -0.67.

Question: PILRb (Mus musculus), Q2YSF2 was tested. Which “glycan array binding signal (z-score)” value [4] did it give?
Answer: The value was -0.074.

Question: And the “glycan array binding signal (z-score)” value (GalNAc(b1-3)GalNAc)?
Answer: The value was 0.288.

Question: For 6RG (Lolium perenne), B9U140, which “glycan array binding signal (z-score)” value (Gal6S(b1-4)Glc) is on record?
Answer: Its value is 0.084.

Question: What about the “glycan array binding signal (z-score)” value (GalNAc(a1-3)Gal) of the same substance?
Answer: Its value is -0.395.

Question: How did the “glycan array binding signal (z-score)” value [3] turn out when Avaren (Actinomycete K97) was run?
Answer: The value was -0.14.

Question: For wLAT-1A (Homo sapiens), Q01650, which “glycan array binding signal (z-score)” value (GalNAc(a1-3)GalNAc) is on record?
Answer: Its value is 6.65.

Question: What about the “glycan array binding signal (z-score)” value (GalNAc(a1-3)Gal) of the same substance?
Answer: Its value is 3.46.

Question: And the “glycan array binding signal (z-score)” value (GalNAc(b1-3)GalNAc)?
Answer: Its value is 1.87.

Question: Which “glycan array binding signal (z-score)” value (GalNAc(a1-3)GalNAc) does the source give for MpAFP RI GFP (Marinomonas primoryensis) here?
Answer: The value was -0.566.

Question: Which “glycan array binding signal (z-score)” value (Gal6S(b1-4)Glc) does the source give for HARE (Homo sapiens), Q8WWQ8 here?
Answer: Its value is 0.81.

From the supplement of paper PMC8728848
